What all share (experiment): DAPPL (digital affinity profiling via proximity ligation, sequencing); 10 mM Tris-HCl pH 7.5, 50 mM NaCl, 1 mM DTT, 4% glycerol, room temperature, 30 min; GST-TFs on glutathione beads, 16-mer random dsDNA library, 0.1% formaldehyde crosslink after washing; high values mean tight binding
Common to all, as to settings: protein: recombinant; tags: N-terminal GST; dsDNA, one strand shown

The target in one experiment is T1, FLI1 (Homo sapiens, UniProt Q01543 1-452).
T1 sequence: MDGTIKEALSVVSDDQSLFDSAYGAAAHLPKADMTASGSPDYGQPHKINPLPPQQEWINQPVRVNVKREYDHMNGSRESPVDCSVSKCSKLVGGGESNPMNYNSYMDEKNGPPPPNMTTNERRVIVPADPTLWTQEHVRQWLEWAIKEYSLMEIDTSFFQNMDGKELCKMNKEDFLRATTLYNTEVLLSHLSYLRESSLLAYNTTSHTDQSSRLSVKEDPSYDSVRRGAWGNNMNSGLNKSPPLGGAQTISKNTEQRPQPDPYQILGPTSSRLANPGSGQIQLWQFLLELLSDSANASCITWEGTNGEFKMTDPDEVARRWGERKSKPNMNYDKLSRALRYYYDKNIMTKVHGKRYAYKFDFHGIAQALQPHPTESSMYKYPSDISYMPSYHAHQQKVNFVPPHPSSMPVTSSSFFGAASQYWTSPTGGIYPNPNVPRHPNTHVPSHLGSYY
The procedure, abridged: (§1)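 Each value of binding signal is a hexamer's read frequency for a factor divided by the same hexamer's frequency in the tag-only sample. Barcoded, bead-captured GST fusions of human transcription factors made in yeast were pooled with that sample and incubated with 200 nmole of a random double-stranded 16-mer DNA library in Tris/NaCl/DTT/glycerol buffer at room temperature for 30 min. Washing, 0.1% formaldehyde crosslinking, proximity ligation, PCR and Illumina NextSeq500 sequencing followed.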

The target of a further experiment is T2, ELK1 (Homo sapiens, UniProt P19419 1-428).
T2 sequence: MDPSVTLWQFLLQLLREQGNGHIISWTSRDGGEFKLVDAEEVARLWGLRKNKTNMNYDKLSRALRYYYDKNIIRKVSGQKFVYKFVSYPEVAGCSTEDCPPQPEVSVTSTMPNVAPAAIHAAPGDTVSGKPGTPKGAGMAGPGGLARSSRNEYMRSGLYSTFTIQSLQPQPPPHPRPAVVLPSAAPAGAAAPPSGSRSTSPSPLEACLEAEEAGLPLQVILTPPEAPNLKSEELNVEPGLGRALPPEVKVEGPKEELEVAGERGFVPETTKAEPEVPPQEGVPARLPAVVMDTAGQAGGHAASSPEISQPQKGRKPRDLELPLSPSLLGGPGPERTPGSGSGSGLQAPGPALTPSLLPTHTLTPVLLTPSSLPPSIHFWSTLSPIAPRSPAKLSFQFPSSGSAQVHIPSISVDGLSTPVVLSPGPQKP
The procedure, abridged:
as §1

In another experiment the target is T3, GABPA (Homo sapiens, UniProt Q06546 1-454).
T3 sequence: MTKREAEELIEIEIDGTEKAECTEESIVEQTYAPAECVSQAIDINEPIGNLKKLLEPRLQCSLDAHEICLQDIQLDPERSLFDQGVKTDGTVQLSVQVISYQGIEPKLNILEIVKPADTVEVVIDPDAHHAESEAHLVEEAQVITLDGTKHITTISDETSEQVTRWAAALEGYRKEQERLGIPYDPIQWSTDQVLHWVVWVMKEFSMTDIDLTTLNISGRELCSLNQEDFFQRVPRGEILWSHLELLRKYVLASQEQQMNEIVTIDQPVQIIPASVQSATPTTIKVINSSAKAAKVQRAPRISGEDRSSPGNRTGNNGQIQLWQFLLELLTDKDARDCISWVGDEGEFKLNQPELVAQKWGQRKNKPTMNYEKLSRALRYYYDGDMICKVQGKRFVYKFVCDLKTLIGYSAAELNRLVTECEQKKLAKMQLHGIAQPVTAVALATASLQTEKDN
In outline: as §1

The target of the next experiment is T4, ERG (Homo sapiens, UniProt P11308 1-479).
T4 sequence: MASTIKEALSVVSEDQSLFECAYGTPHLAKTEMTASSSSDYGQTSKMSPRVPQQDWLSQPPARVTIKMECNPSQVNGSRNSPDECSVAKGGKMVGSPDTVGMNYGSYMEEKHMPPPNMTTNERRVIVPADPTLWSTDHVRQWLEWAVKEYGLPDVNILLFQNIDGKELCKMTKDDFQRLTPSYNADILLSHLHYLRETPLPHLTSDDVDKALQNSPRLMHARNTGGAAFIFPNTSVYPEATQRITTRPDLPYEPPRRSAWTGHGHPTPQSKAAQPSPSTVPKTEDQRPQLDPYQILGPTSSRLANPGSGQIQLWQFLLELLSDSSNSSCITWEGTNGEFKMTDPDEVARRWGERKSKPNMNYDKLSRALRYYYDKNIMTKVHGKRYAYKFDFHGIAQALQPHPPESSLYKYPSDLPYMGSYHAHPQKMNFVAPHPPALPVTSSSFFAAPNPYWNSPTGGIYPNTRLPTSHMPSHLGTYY
The procedure, abridged:
as §1

A further experiment deals with ELF1 (Homo sapiens, UniProt P32519 1-619). In outline: as §1
Sequence of ELF1 (P32519 whole entry): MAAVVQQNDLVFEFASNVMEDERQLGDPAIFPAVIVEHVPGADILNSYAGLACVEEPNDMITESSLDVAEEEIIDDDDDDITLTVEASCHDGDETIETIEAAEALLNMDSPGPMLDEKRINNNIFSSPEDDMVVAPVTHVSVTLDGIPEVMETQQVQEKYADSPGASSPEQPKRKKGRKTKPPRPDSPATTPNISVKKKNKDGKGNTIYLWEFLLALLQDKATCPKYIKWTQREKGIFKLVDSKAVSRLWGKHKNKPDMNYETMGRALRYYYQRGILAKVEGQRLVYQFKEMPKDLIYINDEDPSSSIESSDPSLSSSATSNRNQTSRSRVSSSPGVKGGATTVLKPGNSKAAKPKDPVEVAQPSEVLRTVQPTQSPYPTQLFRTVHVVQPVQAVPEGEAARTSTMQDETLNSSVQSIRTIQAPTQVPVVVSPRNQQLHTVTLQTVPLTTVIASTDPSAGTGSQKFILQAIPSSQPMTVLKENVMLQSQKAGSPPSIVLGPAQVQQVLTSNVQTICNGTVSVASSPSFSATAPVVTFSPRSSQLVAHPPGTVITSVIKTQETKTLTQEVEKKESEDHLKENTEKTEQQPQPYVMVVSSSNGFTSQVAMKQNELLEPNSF
The target of another experiment is T5, EHF (Homo sapiens, UniProt Q9NZC4 1-300).
T5 sequence: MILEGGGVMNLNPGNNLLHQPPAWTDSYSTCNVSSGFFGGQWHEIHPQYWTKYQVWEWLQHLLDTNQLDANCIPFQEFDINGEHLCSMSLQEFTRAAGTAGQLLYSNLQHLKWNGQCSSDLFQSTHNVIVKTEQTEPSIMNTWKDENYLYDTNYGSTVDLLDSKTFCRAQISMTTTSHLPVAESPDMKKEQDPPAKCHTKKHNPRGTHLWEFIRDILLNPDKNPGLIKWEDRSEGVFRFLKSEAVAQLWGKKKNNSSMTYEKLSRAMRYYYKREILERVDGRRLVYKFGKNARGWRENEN
In outline:
as §1

Another experiment concerns the target SPI1 (Homo sapiens, UniProt P17947 1-270). The procedure, abridged:
as §1

In another experiment the target is SPIB (Homo sapiens, UniProt Q01892 1-262). In outline: as §1
Sequence of SPIB (Q01892 whole entry): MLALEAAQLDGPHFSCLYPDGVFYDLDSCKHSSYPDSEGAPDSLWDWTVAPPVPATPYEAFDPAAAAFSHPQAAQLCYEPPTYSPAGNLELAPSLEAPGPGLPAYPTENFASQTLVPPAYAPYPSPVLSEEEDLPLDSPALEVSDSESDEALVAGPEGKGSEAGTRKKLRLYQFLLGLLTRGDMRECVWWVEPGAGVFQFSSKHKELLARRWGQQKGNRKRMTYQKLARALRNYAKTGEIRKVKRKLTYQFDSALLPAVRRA
For the next experiment, the target named is T6, ELK3 (Homo sapiens, UniProt P41970 1-407).
T6 sequence: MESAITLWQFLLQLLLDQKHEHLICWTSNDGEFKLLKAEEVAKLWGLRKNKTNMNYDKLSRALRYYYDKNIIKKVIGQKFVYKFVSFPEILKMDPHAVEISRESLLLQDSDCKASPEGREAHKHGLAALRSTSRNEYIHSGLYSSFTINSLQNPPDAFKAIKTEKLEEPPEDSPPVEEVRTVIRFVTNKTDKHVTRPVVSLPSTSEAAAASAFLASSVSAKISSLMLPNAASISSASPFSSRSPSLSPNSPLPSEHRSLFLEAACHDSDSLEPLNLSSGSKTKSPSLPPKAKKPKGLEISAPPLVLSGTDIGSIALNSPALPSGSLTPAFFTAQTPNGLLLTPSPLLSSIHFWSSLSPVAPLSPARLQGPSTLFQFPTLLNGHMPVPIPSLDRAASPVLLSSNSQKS
The procedure, abridged: as §1

Another experiment deals with T7, FEV (Homo sapiens, UniProt Q99581 1-238).
T7 sequence: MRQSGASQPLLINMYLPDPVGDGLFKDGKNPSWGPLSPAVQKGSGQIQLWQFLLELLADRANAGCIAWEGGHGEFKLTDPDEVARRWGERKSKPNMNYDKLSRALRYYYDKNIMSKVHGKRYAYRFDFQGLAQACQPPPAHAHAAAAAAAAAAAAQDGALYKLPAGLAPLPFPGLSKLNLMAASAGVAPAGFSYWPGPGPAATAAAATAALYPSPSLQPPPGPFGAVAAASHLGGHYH
In outline:
as §1

A further experiment concerns the target ETV5 (Homo sapiens, UniProt P41161 1-510). The procedure, abridged:
as §1

A further experiment concerns the target T8, SPIC (Homo sapiens, UniProt Q8N5J4 1-248).
T8 sequence: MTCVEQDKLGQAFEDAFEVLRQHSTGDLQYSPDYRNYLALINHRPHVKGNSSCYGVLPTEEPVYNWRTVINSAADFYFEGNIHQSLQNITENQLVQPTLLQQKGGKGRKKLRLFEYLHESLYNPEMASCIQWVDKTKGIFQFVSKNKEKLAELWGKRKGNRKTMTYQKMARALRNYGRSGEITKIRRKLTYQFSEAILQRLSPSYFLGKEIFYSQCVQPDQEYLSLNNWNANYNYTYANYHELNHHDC
The procedure, abridged: as §1

In the next experiment the target is ELF4 (Homo sapiens, UniProt Q99607 1-663). The procedure, abridged: as §1
Sequence of ELF4 (Q99607 whole entry): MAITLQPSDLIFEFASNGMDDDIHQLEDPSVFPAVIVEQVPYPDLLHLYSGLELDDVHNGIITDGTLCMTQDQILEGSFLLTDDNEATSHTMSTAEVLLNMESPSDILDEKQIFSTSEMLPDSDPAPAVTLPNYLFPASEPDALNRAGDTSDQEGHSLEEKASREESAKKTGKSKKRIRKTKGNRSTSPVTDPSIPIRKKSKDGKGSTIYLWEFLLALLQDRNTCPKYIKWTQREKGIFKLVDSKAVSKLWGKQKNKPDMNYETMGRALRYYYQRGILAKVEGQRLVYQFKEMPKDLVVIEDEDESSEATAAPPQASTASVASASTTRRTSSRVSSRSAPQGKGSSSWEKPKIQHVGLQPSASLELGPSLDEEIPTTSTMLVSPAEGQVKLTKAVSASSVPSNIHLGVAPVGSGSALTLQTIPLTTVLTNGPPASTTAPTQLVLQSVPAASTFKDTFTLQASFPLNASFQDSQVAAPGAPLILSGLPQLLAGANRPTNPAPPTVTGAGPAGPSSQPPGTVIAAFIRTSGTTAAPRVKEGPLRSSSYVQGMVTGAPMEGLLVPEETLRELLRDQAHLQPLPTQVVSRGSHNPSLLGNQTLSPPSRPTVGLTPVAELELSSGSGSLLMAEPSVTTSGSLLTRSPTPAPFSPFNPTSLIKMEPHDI
Another experiment deals with T9, ELK4 (Homo sapiens, UniProt P28324-2 1-405).
T9 sequence: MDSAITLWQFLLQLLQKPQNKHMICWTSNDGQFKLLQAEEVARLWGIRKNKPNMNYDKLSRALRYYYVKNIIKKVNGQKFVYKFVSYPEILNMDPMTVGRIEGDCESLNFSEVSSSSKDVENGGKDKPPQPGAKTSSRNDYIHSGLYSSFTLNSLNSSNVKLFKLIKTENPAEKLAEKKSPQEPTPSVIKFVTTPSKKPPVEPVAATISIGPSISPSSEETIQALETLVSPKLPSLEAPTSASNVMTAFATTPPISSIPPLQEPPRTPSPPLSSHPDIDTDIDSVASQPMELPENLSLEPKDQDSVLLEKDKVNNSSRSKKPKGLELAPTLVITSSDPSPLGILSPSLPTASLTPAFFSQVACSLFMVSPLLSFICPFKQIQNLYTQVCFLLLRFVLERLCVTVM
The procedure, abridged:
as §1

The target of another experiment is T10, ETV2 (Homo sapiens, UniProt O00321 1-342).
T10 sequence: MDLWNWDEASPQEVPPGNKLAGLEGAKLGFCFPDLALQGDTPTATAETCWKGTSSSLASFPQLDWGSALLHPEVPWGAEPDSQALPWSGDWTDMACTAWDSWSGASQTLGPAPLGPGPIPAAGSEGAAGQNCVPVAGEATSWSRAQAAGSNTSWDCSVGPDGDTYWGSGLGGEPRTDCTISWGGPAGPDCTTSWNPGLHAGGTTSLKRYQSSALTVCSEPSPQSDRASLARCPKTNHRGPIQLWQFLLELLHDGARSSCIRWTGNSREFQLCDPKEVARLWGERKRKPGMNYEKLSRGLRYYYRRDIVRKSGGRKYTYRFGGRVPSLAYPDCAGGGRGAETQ
The procedure, abridged:
as §1

The next experiment addresses T11, ELF3 (Homo sapiens, UniProt P78545 1-371).
T11 sequence: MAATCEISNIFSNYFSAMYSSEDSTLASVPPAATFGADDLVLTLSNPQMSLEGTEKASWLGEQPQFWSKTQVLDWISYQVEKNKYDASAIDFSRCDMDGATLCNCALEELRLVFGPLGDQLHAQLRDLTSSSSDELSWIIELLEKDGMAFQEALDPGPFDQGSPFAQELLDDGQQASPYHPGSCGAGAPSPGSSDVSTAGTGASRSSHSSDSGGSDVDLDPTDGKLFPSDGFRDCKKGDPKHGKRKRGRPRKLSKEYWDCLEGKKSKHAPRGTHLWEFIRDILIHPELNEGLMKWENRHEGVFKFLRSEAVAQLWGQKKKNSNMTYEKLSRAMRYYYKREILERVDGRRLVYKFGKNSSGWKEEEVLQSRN
The procedure, abridged: as §1

The target in another experiment is ETV1 (Homo sapiens, UniProt P50549 1-477). The procedure, abridged:
as §1

Sequence of ETV5 (P41161 whole entry): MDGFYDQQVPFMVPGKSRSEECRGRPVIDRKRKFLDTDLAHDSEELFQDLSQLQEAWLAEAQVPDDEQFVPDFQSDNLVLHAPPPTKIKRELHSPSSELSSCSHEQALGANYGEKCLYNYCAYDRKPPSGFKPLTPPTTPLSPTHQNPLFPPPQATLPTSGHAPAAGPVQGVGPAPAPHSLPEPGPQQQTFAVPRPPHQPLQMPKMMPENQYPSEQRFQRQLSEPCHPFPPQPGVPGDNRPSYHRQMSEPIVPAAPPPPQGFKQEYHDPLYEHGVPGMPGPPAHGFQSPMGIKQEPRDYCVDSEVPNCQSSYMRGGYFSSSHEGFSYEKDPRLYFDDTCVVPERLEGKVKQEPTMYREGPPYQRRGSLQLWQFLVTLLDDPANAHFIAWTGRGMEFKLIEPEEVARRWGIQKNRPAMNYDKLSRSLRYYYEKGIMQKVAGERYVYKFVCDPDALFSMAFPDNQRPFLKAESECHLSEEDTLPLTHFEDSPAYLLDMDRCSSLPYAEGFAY
Sequence of ETV1 (P50549 whole entry): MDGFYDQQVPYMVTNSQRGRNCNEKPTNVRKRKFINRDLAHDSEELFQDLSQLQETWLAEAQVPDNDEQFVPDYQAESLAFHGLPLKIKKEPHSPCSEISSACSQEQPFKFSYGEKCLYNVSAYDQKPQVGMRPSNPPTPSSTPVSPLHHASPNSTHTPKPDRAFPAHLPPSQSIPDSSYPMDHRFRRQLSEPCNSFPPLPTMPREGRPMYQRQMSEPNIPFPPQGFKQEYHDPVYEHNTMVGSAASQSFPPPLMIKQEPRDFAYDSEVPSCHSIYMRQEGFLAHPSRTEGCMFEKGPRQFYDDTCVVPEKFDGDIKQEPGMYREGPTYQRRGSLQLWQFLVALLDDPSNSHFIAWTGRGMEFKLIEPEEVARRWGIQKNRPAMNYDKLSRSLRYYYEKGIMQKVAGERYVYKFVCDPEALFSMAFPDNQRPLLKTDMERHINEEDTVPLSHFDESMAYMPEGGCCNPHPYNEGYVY

TGAACC: the binding signal with FLI1 was 1.17 fold enrichment (6-mer frequency, TF over GST control); with ELK1 it was 1.25 fold enrichment (6-mer frequency, TF over GST control); with GABPA, 1.17 fold enrichment (6-mer frequency, TF over GST control); in the experiment with ERG, 1.1 fold enrichment (6-mer frequency, TF over GST control); with ELF1 it was 1.15 fold enrichment (6-mer frequency, TF over GST control); with EHF, 1.16 fold enrichment (6-mer frequency, TF over GST control). Besides, the binding signal in the experiment with SPI1 was 1.15 fold enrichment (6-mer frequency, TF over GST control); with SPIB, 1.15 fold enrichment (6-mer frequency, TF over GST control); with ELK3 it was 1.12 fold enrichment (6-mer frequency, TF over GST control); with FEV it was 1.12 fold enrichment (6-mer frequency, TF over GST control); with ETV5, 1.21 fold enrichment (6-mer frequency, TF over GST control); with SPIC it was 1.1 fold enrichment (6-mer frequency, TF over GST control). Moreover, the binding signal in the experiment with ELF4 was 1.15 fold enrichment (6-mer frequency, TF over GST control); with ELK4 it was 1.19 fold enrichment (6-mer frequency, TF over GST control); in the experiment with ETV2, 1.01 fold enrichment (6-mer frequency, TF over GST control); in the experiment with ELF3, 1.12 fold enrichment (6-mer frequency, TF over GST control); with ETV1, 1.2 fold enrichment (6-mer frequency, TF over GST control).
